Screening results: PubChem BioAssay, The Scripps Research Institute Molecular Screening Center
An excerpt weighted towards active compounds, which were near 3.4% of everything screened.
MITF primary: human MITF inhibition, primary screen. O75030. AlphaScreen MITF homodimerization, bead proximity signal. inhibition, % at 2.6 µM. actives 0.91% (n = 650,000); in the data active = inhibition above about 50%;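 also: 0% = vehicle wells with protein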
Target sequence (O75030 whole entry, looked up): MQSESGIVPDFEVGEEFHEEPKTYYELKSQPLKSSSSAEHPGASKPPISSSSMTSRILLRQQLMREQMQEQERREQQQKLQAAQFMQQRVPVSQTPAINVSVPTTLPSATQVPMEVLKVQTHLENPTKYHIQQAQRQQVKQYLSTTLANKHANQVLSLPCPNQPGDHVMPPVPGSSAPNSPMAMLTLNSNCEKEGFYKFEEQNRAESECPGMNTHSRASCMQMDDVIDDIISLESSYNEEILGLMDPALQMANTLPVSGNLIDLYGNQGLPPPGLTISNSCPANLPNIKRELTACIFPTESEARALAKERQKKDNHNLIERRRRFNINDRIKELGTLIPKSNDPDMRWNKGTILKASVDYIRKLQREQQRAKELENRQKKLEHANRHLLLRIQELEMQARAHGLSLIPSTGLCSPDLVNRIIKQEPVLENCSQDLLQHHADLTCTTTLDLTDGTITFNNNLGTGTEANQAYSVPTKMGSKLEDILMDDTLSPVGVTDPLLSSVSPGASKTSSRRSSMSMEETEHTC
FBW7 activator: activators of human E3 ligase FBW7. actives 0.13% (n = 650,000). normalized activity (activation), % at 26.1 µM. AlphaScreen FBW7–phospho-cyclin E peptide binding, activator screen. Q969H0; in the data active = normalized activity above about 1.9%;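 also: purified mutant Fbw7 with reduced substrate affinity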
TEAD-YAP block: TEAD-YAP interaction inhibition | actives 1.4% (n = 640,000) | inhibition, % at 9.12 µM | HEK-TIYL cells, TEAD-Gal4/YAP UAS-luciferase luminescence; in the data active = inhibition above about 32%;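 also: 0% = median of test compound wells and 100% = reference inhibitor wells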
GPR151 ag: activates the human receptor GPR151. Q8TDV0. PathHunter beta-arrestin GPR151 cells, luminescence. activation, % at 11.2 µM. actives 1% (n = 650,000). AID 1508602; in the data active = activation above about 4.9%;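 also: 0% = median of compound wells and 100% = cells with positive control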
MITF inh conf: human MITF inhibition, confirmation | AlphaScreen MITF homodimerization, biotin/His-MITF beads | inhibition, % at 2.6 µM | shares compounds with MITF primary | actives 16% (n = 4,700);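 active = inhibition above a cutoff derived from the DMSO control wells, cut at about 28% in these data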;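 also: 0% = MITF dimer wells with DMSO only; inhibitors lower the bead chemiluminescence by keeping MITF from dimerizing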
AS interf ctr: optically interferes with AlphaScreen signal | AID 1259376 | shares compounds with MITF primary | inhibition, % at 2.6 µM | actives 7.6% (n = 4,700) | LysRS AlphaScreen counterscreen, signal interference, triplicate;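 active = inhibition above a cutoff derived from the DMSO control wells, cut at about 30% in these data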
Active calls of the source: *.

`CC(=O)c1ccc(N=Nc2c(C)[nH][nH]c2=O)cc1` gave MITF primary 0, FBW7 activator 0, TEAD-YAP block -21 and GPR151 ag -6.
For CC1=CC2=NC(=O)/C(=C\c3cc(C)n(-c4cccc(F)c4)c3C)C(=N)N2O1 the results were MITF primary -2, FBW7 activator 0, TEAD-YAP block 7 and GPR151 ag 0.
Screening CN1CCN(c2nc3c(c(=O)[nH]c(=O)n3C)n2CC(=O)c2ccc(Br)cc2)CC1 returned MITF primary 0, FBW7 activator 0, TEAD-YAP block 4 and GPR151 ag 1.
`CC(CC(=O)Nc1ccccc1)NC1CCN(Cc2ccccc2)CC1` (configuration not stated) gave MITF primary 66*, FBW7 activator 0, TEAD-YAP block 0, GPR151 ag 1, MITF inh conf 15 and AS interf ctr 10.
For Cc1ccc(OCCn2cncn2)c(I)c1 the results were MITF primary 60*, FBW7 activator 1, TEAD-YAP block -1, GPR151 ag 0, MITF inh conf 8 and AS interf ctr 12.
`CC1CN(Cc2ccccc2Cl)CC(C)O1` (configuration not stated) gave MITF primary 80*, FBW7 activator 1, TEAD-YAP block 3, GPR151 ag 0, MITF inh conf -2 and AS interf ctr 6.
`COc1ccc(CCN2C(=O)c3ccccc3C2=O)cc1OC` gave MITF primary 9, FBW7 activator 0, TEAD-YAP block 1 and GPR151 ag 0.
COCCCNS(=O)(=O)c1cc2c(cc1Cl)NC(=O)CO2 was read as MITF primary -5, FBW7 activator 0, TEAD-YAP block 8 and GPR151 ag 2.
Screening OC(CNCC(c1ccco1)N1CCCC1)COc1ccccc1 (configuration not stated) returned MITF primary 54*, FBW7 activator 0, TEAD-YAP block 6, GPR151 ag -2, MITF inh conf -4 and AS interf ctr 1.
For O=C(CN1CCCC1)Nc1c2c(nc3c1CCC3)CCC2 the results were MITF primary 76*, FBW7 activator 0, TEAD-YAP block 0, GPR151 ag 0, MITF inh conf 2 and AS interf ctr -5.
`COc1cc(CN(C)CCc2ccccn2)cc(OC)c1OC` gave MITF primary 74*, FBW7 activator 0, TEAD-YAP block 3, GPR151 ag 0, MITF inh conf 12 and AS interf ctr 19.
For Cn1nnnc1SCC(=O)Nc1ccccc1N1CCOCC1 the results were MITF primary 63*, FBW7 activator 0, TEAD-YAP block 3, GPR151 ag 0, MITF inh conf 4 and AS interf ctr 11.
O=C(CSc1nnc2ccc(-c3ccc(F)cc3)nn12)NCCc1ccccc1 was read as MITF primary -1, FBW7 activator 0, TEAD-YAP block -3 and GPR151 ag -1.
For COc1ccccc1CN1CCN(Cc2ccc3ccccc3c2)CC1 the results were MITF primary 78*, FBW7 activator 0, TEAD-YAP block 6, GPR151 ag 0, MITF inh conf 18 and AS interf ctr 22.
`c1ccc(C2CCSC2)cc1` (configuration not stated) gave MITF primary -4, FBW7 activator 0, TEAD-YAP block -3 and GPR151 ag 2.
`O=C(N1CCC(O)(c2ccc(F)cc2)CC1)C(F)(F)F` gave MITF primary 9, FBW7 activator 0, TEAD-YAP block 4 and GPR151 ag 0.
For Cc1cc(C)c(OCCN2CCOCC2)c(Cl)c1 the results were MITF primary 54*, FBW7 activator 1, TEAD-YAP block 6, GPR151 ag -1, MITF inh conf 17 and AS interf ctr 12.
COc1ccc(S(=O)(=O)NCCN2CCOC(c3ccccc3)C2)cc1OC (configuration not stated) was read as MITF primary -18, FBW7 activator 0, TEAD-YAP block 3 and GPR151 ag 2.
Screening CC(/C=N/NC(=O)CN1CCN(C)CC1)=C\c1ccccc1 returned MITF primary 73*, FBW7 activator 1, TEAD-YAP block 9, GPR151 ag 0, MITF inh conf 3 and AS interf ctr -5.
`CCOC(=O)C1CCN(Cc2ccc(C(F)(F)F)cc2)CC1` gave MITF primary 51*, FBW7 activator 0, TEAD-YAP block 2, GPR151 ag 1, MITF inh conf -1 and AS interf ctr 9.
`O=S(=O)(O)c1cc(S(=O)(=O)O)c2c(N=Nc3ccccc3)c(O)ccc2c1` gave MITF primary -6, FBW7 activator 0, TEAD-YAP block -8 and GPR151 ag 1.
